Source: the supplement of paper PMC6555819

Tests used:
Assay in all cases: PBM binding z-score (relative to random genomic background probes); higher = stronger binding; sequences stand for … in GC…GCGATTGACAGCGTAGAATGAAGG
[1] = tested on: FXR:RXRa (NR concentration 270 nM, RXRa partner concentration 90 nM)
How it was run: (§1)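 Scanned fluorescence from custom Agilent 4×180K protein-binding microarrays was regression-normalized. Binding z-scores use random background probes as reference. Ligand-free nuclear receptor dimers were incubated on the arrays for 1 h and detected with antibodies against each partner (one per run).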

[2] = tested on: LXRa:RXRa (NR concentration 270 nM, RXRa partner concentration 90 nM)
How it was run: as §1

[3] = tested on: LXRa homodimer (NR concentration 270 nM)
How it was run: as §1

[4] = tested on: LXRb:RXRa (NR concentration 270 nM, RXRa partner concentration 90 nM)
How it was run: as §1

[5] = tested on: LXRb homodimer (NR concentration 270 nM)
How it was run: as §1

[6] = tested on: PPARa:RXRa (NR concentration 270 nM, RXRa partner concentration 90 nM)
How it was run: as §1

[7] = tested on: PPARg:RXRa (NR concentration 180 nM, RXRa partner concentration 90 nM)
How it was run: as §1

[8] = tested on: PPARg:RXRa 270nM:90nM, anti-RXR (NR concentration 270 nM, RXRa partner concentration 90 nM)
How it was run: as §1

[9] = tested on: PPARg:RXRa 30nM:10nM, anti-RXR (NR concentration 30 nM, RXRa partner concentration 10 nM)
How it was run: as §1

[10] = tested on: PPARg:RXRa 90nM:30nM, anti-RXR (NR concentration 90 nM, RXRa partner concentration 30 nM)
How it was run: as §1

[11] = tested on: PPARg:RXRa DBDmut IVT, anti-RXR (DBD mutation: RXRa K156A/R161A, NR concentration 270 nM, RXRa partner concentration 90 nM)
How it was run: as §1

[12] = tested on: PPARg:RXRa IVT, anti-PPARg (NR concentration 270 nM, RXRa partner concentration 90 nM)
How it was run: as §1

[13] = tested on: PPARg DBDmut:RXRa IVT, anti-PPARg (DBD mutation: PPARg1 K132A/R137A, NR concentration 270 nM, RXRa partner concentration 90 nM)
How it was run: as §1

[14] = tested on: PPARg DBDmut IVT, anti-PPARg (DBD mutation: PPARg1 K132A/R137A, NR concentration 270 nM)
How it was run: as §1

[15] = tested on: PPARg homodimer (NR concentration 180 nM)
How it was run: as §1

[16] = tested on: PXR:RXRa (NR concentration 270 nM, RXRa partner concentration 90 nM)
How it was run: as §1

[17] = tested on: PXR homodimer (NR concentration 270 nM)
How it was run: as §1

[18] = tested on: RARa:RXR (NR concentration 270 nM, RXRa partner concentration 90 nM)
How it was run: as §1

[19] = tested on: RARa homodimer (NR concentration 270 nM)
How it was run: as §1

[20] = tested on: RARb:RXRa (NR concentration 270 nM, RXRa partner concentration 90 nM)
How it was run: as §1

ACTATTGGTTGAGACGAGGGCAACCGATAGGTTG showed a PBM binding z-score [1] of 0.496, a PBM binding z-score [2] of 0.289 and a PBM binding z-score [3] of -0.00418. For the same sequence, the PBM binding z-score [4] was 0.08, the PBM binding z-score [5] was 0.0327 and the PBM binding z-score [6] was 0.62. The PBM binding z-score [7] was 0.556, the PBM binding z-score [8] was 0.157 and the PBM binding z-score [9] was 0.062. For the same sequence, the PBM binding z-score [10] was 0.367, the PBM binding z-score [11] was -0.0898 and the PBM binding z-score [12] was 0.516. The PBM binding z-score [13] was 0.379, the PBM binding z-score [14] was 0.283 and the PBM binding z-score [15] was 0.821. For the same sequence, the PBM binding z-score [16] was 1.5, the PBM binding z-score [17] was 0.199 and the PBM binding z-score [18] was 1.1. The PBM binding z-score [19] was 0.274 and the PBM binding z-score [20] was 1.07.

For TAGCCTAGGGCAGATCGGGCCAGTATACGCTATA, the PBM binding z-score [1] was -0.551, the PBM binding z-score [2] was -0.549 and the PBM binding z-score [3] was -0.559. The PBM binding z-score [4] was -0.757, the PBM binding z-score [5] was -1.16 and the PBM binding z-score [6] was -0.359. It also gave a PBM binding z-score [7] of 0.168, a PBM binding z-score [8] of -0.585 and a PBM binding z-score [9] of -0.695. The PBM binding z-score [10] was -0.348, the PBM binding z-score [11] was -0.53 and the PBM binding z-score [12] was -0.145. For the same sequence, the PBM binding z-score [13] was -0.91, the PBM binding z-score [14] was -1.38 and the PBM binding z-score [15] was -0.781. For the same sequence, the PBM binding z-score [16] was -0.394, the PBM binding z-score [17] was -0.7 and the PBM binding z-score [18] was 0.406. For the same sequence, the PBM binding z-score [19] was -1.26 and the PBM binding z-score [20] was 0.79.

With TCAGACCGGTGAAGGTAACTCAGGTACGCAGTCG the PBM binding z-score [1] was 0.557, the PBM binding z-score [2] was 1.33 and the PBM binding z-score [3] was -0.308. For the same sequence, the PBM binding z-score [4] was 0.535, the PBM binding z-score [5] was -0.714 and the PBM binding z-score [6] was 0.614. The PBM binding z-score [7] was 0.21, the PBM binding z-score [8] was 1.47 and the PBM binding z-score [9] was 3.08. The PBM binding z-score [10] was 2.23, the PBM binding z-score [11] was 1.9 and the PBM binding z-score [12] was 0.032. For the same sequence, the PBM binding z-score [13] was -0.824, the PBM binding z-score [14] was -0.847 and the PBM binding z-score [15] was -0.31. For the same sequence, the PBM binding z-score [16] was 0.238, the PBM binding z-score [17] was -0.147 and the PBM binding z-score [18] was 0.303. The PBM binding z-score [19] was -0.254 and the PBM binding z-score [20] was 0.335.

With TCTATTAGTTGAAGGGCATCCGACGAGTCCGTTT the PBM binding z-score [1] was 0.895, the PBM binding z-score [2] was 0.85 and the PBM binding z-score [3] was 0.486. The PBM binding z-score [4] was 0.661, the PBM binding z-score [5] was 0.284 and the PBM binding z-score [6] was 0.934. The PBM binding z-score [7] was 0.123, the PBM binding z-score [8] was 2.03 and the PBM binding z-score [9] was 3.75. The PBM binding z-score [10] was 2.78, the PBM binding z-score [11] was 2.32 and the PBM binding z-score [12] was 0.399. It also gave a PBM binding z-score [13] of 0.276, a PBM binding z-score [14] of 0.308 and a PBM binding z-score [15] of 1.24. It also gave a PBM binding z-score [16] of 0.775, a PBM binding z-score [17] of 1.03 and a PBM binding z-score [18] of 0.683. The PBM binding z-score [19] was 1.77 and the PBM binding z-score [20] was 1.24.

CGTCCAAGGTCATAGGTGGTCAGTGAAGACAGAT was tested, and the PBM binding z-score [1] was 7.11, the PBM binding z-score [2] was 5.63 and the PBM binding z-score [3] was 1.51. For the same sequence, the PBM binding z-score [4] was 4, the PBM binding z-score [5] was 0.409 and the PBM binding z-score [6] was 5.57. For the same sequence, the PBM binding z-score [7] was 5.44, the PBM binding z-score [8] was 5.25 and the PBM binding z-score [9] was 2.42. The PBM binding z-score [10] was 4.36, the PBM binding z-score [11] was 2.96 and the PBM binding z-score [12] was 3.73. It also gave a PBM binding z-score [13] of 0.259, a PBM binding z-score [14] of -0.648 and a PBM binding z-score [15] of 2.54. For the same sequence, the PBM binding z-score [16] was 4.5, the PBM binding z-score [17] was 1.58 and the PBM binding z-score [18] was 5. For the same sequence, the PBM binding z-score [19] was 1.26 and the PBM binding z-score [20] was 4.89.

With TCGCGTAGGTTACCAATGGGGCATTCAGCTTTCT the PBM binding z-score [1] was -0.205, the PBM binding z-score [2] was 1.54 and the PBM binding z-score [3] was -0.559. For the same sequence, the PBM binding z-score [4] was 1.01, the PBM binding z-score [5] was -0.67 and the PBM binding z-score [6] was 0.898. It also gave a PBM binding z-score [7] of -0.342, a PBM binding z-score [8] of 0.743 and a PBM binding z-score [9] of 1.41. It also gave a PBM binding z-score [10] of 0.958, a PBM binding z-score [11] of 1.28 and a PBM binding z-score [12] of 0.245. The PBM binding z-score [13] was -1.11, the PBM binding z-score [14] was -0.793 and the PBM binding z-score [15] was -0.721. The PBM binding z-score [16] was 0.0701, the PBM binding z-score [17] was -1.03 and the PBM binding z-score [18] was 0.355. For the same sequence, the PBM binding z-score [19] was -1.2 and the PBM binding z-score [20] was 1.05.

With CTCGAAAGCTCGTGCTCAGGTGAGTATACCAAAC the PBM binding z-score [1] was -0.575, the PBM binding z-score [2] was -0.866 and the PBM binding z-score [3] was -0.669. The PBM binding z-score [4] was -0.84, the PBM binding z-score [5] was -0.65 and the PBM binding z-score [6] was -0.803. The PBM binding z-score [7] was -0.599, the PBM binding z-score [8] was -0.812 and the PBM binding z-score [9] was -0.841. It also gave a PBM binding z-score [10] of -0.913, a PBM binding z-score [11] of -0.844 and a PBM binding z-score [12] of -0.272. For the same sequence, the PBM binding z-score [13] was -1.04, the PBM binding z-score [14] was -0.415 and the PBM binding z-score [15] was -0.882. For the same sequence, the PBM binding z-score [16] was -0.746, the PBM binding z-score [17] was -0.669 and the PBM binding z-score [18] was -0.62. For the same sequence, the PBM binding z-score [19] was -1.18 and the PBM binding z-score [20] was -1.07.

ATCTCTAGGTAAACTTCAGTGAAAGATCGATAGA was tested, and the PBM binding z-score [1] was 0.831, the PBM binding z-score [2] was 0.515 and the PBM binding z-score [3] was 0.351. For the same sequence, the PBM binding z-score [4] was 0.0821, the PBM binding z-score [5] was 1.21 and the PBM binding z-score [6] was 0.408. The PBM binding z-score [7] was 0.488, the PBM binding z-score [8] was 0.399 and the PBM binding z-score [9] was 0.397. For the same sequence, the PBM binding z-score [10] was 0.45, the PBM binding z-score [11] was 2.68 and the PBM binding z-score [12] was 2.02. For the same sequence, the PBM binding z-score [13] was 1.5, the PBM binding z-score [14] was 1.2 and the PBM binding z-score [15] was 0.999. For the same sequence, the PBM binding z-score [16] was 0.0812, the PBM binding z-score [17] was 0.42 and the PBM binding z-score [18] was 0.344. For the same sequence, the PBM binding z-score [19] was 1.42 and the PBM binding z-score [20] was 0.268.

CGTCCAAGGTCAATGCTAGGTCCGTGAAAGCATT showed a PBM binding z-score [1] of 6.89, a PBM binding z-score [2] of 4.45 and a PBM binding z-score [3] of 0.519. The PBM binding z-score [4] was 3.53, the PBM binding z-score [5] was 0.496 and the PBM binding z-score [6] was 4.84. For the same sequence, the PBM binding z-score [7] was 3.19, the PBM binding z-score [8] was 3.97 and the PBM binding z-score [9] was 0.655. The PBM binding z-score [10] was 2.86, the PBM binding z-score [11] was 2.99 and the PBM binding z-score [12] was 3.02. The PBM binding z-score [13] was 0.341, the PBM binding z-score [14] was -0.534 and the PBM binding z-score [15] was 3.68. It also gave a PBM binding z-score [16] of 3.8, a PBM binding z-score [17] of 0.579 and a PBM binding z-score [18] of 4.21. The PBM binding z-score [19] was 1.32 and the PBM binding z-score [20] was 4.91.
